Measured values from ChEMBL document CHEMBL1961873, “Compounds: GSK PKIS; Assays: Nanosyn kinase panel” (2012).

Target: Fibroblast growth factor receptor 1 (Homo sapiens) (UniProt P11362)
Settings: at 1 µM
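Further: values are the mean percent inhibition of FGFR1 across replicate measurements.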

Sequence of Fibroblast growth factor receptor 1 (Homo sapiens) (P11362 22-822 limits assumed): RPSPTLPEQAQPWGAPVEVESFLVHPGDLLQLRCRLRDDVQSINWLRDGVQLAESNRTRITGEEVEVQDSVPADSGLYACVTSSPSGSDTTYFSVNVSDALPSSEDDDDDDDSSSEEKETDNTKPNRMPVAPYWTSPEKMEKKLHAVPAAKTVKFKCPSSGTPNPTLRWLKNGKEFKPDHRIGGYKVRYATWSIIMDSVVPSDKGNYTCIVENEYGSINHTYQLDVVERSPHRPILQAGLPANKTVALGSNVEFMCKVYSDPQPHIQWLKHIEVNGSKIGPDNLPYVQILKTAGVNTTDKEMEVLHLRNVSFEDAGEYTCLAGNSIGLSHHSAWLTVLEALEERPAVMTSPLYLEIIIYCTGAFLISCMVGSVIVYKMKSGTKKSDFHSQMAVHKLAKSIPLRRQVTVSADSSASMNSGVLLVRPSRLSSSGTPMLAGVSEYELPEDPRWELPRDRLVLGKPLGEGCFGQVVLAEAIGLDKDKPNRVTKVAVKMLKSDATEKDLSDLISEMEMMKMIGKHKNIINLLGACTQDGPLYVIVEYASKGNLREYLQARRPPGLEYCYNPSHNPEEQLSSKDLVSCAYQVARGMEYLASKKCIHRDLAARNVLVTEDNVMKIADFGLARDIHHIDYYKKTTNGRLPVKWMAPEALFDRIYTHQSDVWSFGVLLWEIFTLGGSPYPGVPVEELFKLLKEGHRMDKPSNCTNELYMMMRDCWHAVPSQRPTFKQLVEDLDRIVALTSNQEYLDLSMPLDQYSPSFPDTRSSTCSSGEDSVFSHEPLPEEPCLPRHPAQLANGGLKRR

Point of comparison: `c1cnn2ncc(-c3ccnc(Nc4ccc5c(c4)OCCO5)n3)c2c1`, inhibition 5.22%. Against it:
- Nc1nc(-c2ccccn2)c(-c2ccc3ncccc3n2)s1 — higher, 5.84%
- Fc1cccc(COc2ccc(Nc3ncnc4cc(-c5ccc[nH]5)sc34)cc2Cl)c1 — lower, 4.48%
- COc1cccc(-n2ncc3c(N/N=C/c4cccc(F)c4)ncnc32)c1 — lower, -3.18%
- CCn1c(-c2nonc2N)nc2c(C#CC(C)(C)O)nc(OC[C@@H](N)c3ccccc3)cc21 — higher, 5.43%
- COc1ccc(-c2coc3ncnc(N)c23)cc1 — higher, 9.2%
- Cc1cccc(-c2n[nH]cc2-c2ccc3ncccc3n2)n1 — higher, 8.38%
- Nc1ncnc2occ(-c3ccc(NC(=O)Nc4cc(C(F)(F)F)cc(C(F)(F)F)c4)cc3)c12 — higher, 43.7%
- [O-][S+]1CCN(Cc2ccc(-c3ccc4ncnc(Nc5ccc(OCc6ccccc6)c(F)c5)c4c3)o2)CC1 — lower, -2.34%
- Nc1nc(-c2ccc3c(c2)C(=Cc2cc(Br)c(O)c(Br)c2)C(=O)N3)cs1 — lower, -1.36%
- CC1=C(C(=O)Nc2ccc3[nH]ncc3c2)C(c2ccc3ccccc3c2)CC(=O)N1 (stereo unspecified) — higher, 13.2%
- CS(=O)(=O)CCNCc1ccc(-c2ccc3ncnc(Nc4ccc(OCc5ccccc5)c(Cl)c4)c3c2)o1 — lower, 3.71%
- CN1CCC(C(=O)Nc2n[nH]c3nnc(-c4ccccc4)cc23)CC1 — lower, 4.3%
- Cn1cc(C=C2C(=O)Nc3cccnc32)c2ccccc21 — higher, 17.3%
- Cc1nnc(-c2ccc(C)c(-c3ccc(C(=O)Nc4cccc(C#N)c4)cc3)c2)o1 — lower, 1.5%
- CNC(=O)c1cncc(/C=C/c2c(Cl)cccc2Cl)c1 — lower, -1.56%
